Source: PubChem BioAssay AID1159580 (chemical genetic matrix, 2015)
“And” between values parts separate entries of the source, which are not always exact repeats. Equal values may be shown once. In all, about 5,500 compounds went through this assay and about 2,000 (36%) were called active. Another 18% or so got no clear call; they are omitted. Cut-off read from the data, not from the text of the source: active = normalized growth mostly below about 0.91 (no sharp cut-off); inconclusive = no clear call, values can overlap the other calls; inactive = mostly above about 0.92. This is one part of the list.

Test: chemical genetic growth profiling, strain panel (AID 1159580);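 note: tested at 20 µM; growth read once vehicle control cultures reached saturation at 30 °C; 1 = growth at the plate median or of vehicle wells; lower values mean less growth of the strain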
Conditions: S. cerevisiae deletion strains, growth OD

Measured: normalized growth

CCOC(=O)C1=C(C)NC(C)=C(C(=O)OC)C1c1cccc([N+](=O)[O-])c1 (stereo unspecified)
inactive: locus YAL013W, strain DEP1, hits give low values 1 and 0.987 | locus YAL021C, strain ccr4, hits give low values 0.996 | locus YAL026C, strain drs2, hits give low values 1.01 | locus YAL030W, strain snc1, hits give low values 0.997 | locus YBL061C, strain skt5, hits give low values 1 | locus YBR009C, strain hhf1, hits give low values 1.01 | locus YBR021W, strain FUR4, hits give low values 0.977 | locus YBR023C, strain chs3, hits give low values 0.999 | locus YBR171W, strain sec66, hits give low values 1.01 | locus YBR229C, strain ROT2, hits give low values 1.01 | locus YBR231C, strain swc5, hits give low values 0.999 | locus YBR279W, strain paf1, hits give low values 1.01 | locus YCL011C, strain gbp2, hits give low values 0.995 | locus YCL016C, strain dcc1, hits give low values 1.01 | locus YCL029C, strain bik1, hits give low values 1.01 | locus YCL061C, strain MRC1 (second series), hits give low values 0.985 | locus YCL061C, strain MRC1, hits give low values 1.01 | locus YCL069W, strain vba3, hits give low values 1.01 | locus YCR088W, strain abp1, hits give low values 1.01 | locus YDL005C, strain med2, hits give low values 1.01 | locus YDL035C, strain GPR1, hits give low values 1 | locus YDL040C, strain nat1, hits give low values 1 | locus YDL074C, strain BRE1, hits give low values 0.988 | locus YDL101C, strain DUN1, hits give low values 1 | locus YDL134C, strain PPH21, hits give low values 1 | locus YDL185W, strain tfp1, hits give low values 0.996 | locus YDL192W, strain arf1, hits give low values 1 | locus YDR001C, strain nth1, hits give low values 1.01 | locus YDR069C, strain doa4, hits give low values 1.01 | locus YDR101C, strain arx1, hits give low values 0.997 | locus YDR137W, strain rgp1, hits give low values 0.98 | locus YDR150W, strain NUM1, hits give low values 1 | locus YDR159W, strain sac3, hits give low values 1.01 | locus YDR162C, strain NBP2, hits give low values 0.945 | locus YDR195W, strain ref2 1.03 | locus YDR297W, strain sur2, hits give low values 1 | locus YDR318W, strain mcm21, hits give low values 1.02 | locus YDR334W, strain swr1, hits give low values 1.02 | locus YDR335W, strain msn5, hits give low values 1.02 | locus YDR363W, strain ESC2, hits give low values 1 | locus YDR388W, hits give low values 1.01 | locus YDR392W, strain spt3, hits give low values 0.946 | locus YDR502C, strain sam2, hits give low values 1 | locus YEL003W, strain gim4, hits give low values 1.01 | locus YEL037C, strain rad23, hits give low values 1.01 | locus YEL061C, strain CIN8 (second series), hits give low values 1.01 | locus YEL061C, strain CIN8, hits give low values 0.994 | locus YER002W, strain NOP16, hits give low values 0.933 | locus YER015W, strain faa2, hits give low values 1.02 | locus YER016W, strain bim1, hits give low values 1.01 | locus YER110C, hits give low values 1.01 | locus YER111C, strain swi4, hits give low values 1.02 | locus YER155C, strain BEM2 (second series), hits give low values 1.03 | locus YER155C, strain BEM2, hits give low values 0.997 | locus YER167W, strain BCK2, hits give low values 1 | locus YFR010W, strain ubp6, hits give low values 1.02 | locus YGL078C, strain dbp3, hits give low values 1.01 | locus YGL086W, strain mad1, hits give low values 1.02 | locus YGL167C, strain pmr1, hits give low values 1 | locus YGL173C, strain kem1, hits give low values 1.01 | locus YGL227W, strain vid30, hits give low values 1.01 | locus YGL240W, strain doc1, hits give low values 0.994 | locus YGL248W, strain PDE1, hits give low values 0.998 | locus YGL253W, strain hxk2, hits give low values 1 | locus YGR078C, strain PAC10, hits give low values 0.977 | locus YGR135W, strain pre9, hits give low values 0.977 | locus YGR229C, strain SMI1, hits give low values 0.961 and 1 | locus YGR252W, strain gcn5, hits give low values 1.02 | locus YHR013C, strain ard1, hits give low values 1.03 | locus YHR027C, strain rpn1, hits give low values 1.01 | locus YHR030C, strain SLT2, hits give low values 1.01 | locus YHR079C, strain IRE1 (second series), hits give low values 1 | locus YHR094C, strain hxt1, hits give low values 0.994 | locus YHR129C, strain ARP1, hits give low values 1.01 | locus YHR142W, strain chs7, hits give low values 0.976 | locus YHR200W, strain rpn10, hits give low values 1 | locus YIL066C, strain RNR3, hits give low values 1.02 | locus YIL073C, strain SPO22, hits give low values 1.04 | locus YIL125W, strain kgd1, hits give low values 0.999 | locus YIR030C, strain dcg1, hits give low values 0.999 | locus YJL092W, strain hpr5, hits give low values 1 | locus YJL095W, strain BCK1 (second series), hits give low values 1.01 | locus YJL095W, strain BCK1, hits give low values 0.994 | locus YJL115W, strain asf1, hits give low values 1.02 | locus YJL129C, strain trk1, hits give low values 0.992 | locus YJL134W, strain LCB3, hits give low values 1 | locus YJL154C, strain vps35, hits give low values 1.02 | locus YJL164C, strain tpk1, hits give low values 1.01 | locus YJL166W, strain qcr8, hits give low values 1.01 | locus YJL168C, strain set2, hits give low values 1.01 | locus YJL187C, strain SWE1 (second series), hits give low values 1.01
